Holding throughout (test): Confirmatory Screen for Target Class Profiling of Small Molecule Inhibitors of Methyltransferases (AID 1745852); on activity change, negative = inhibition: on the % scale 0 is the no-effect control and ±100 the full control effect
Test [1] has as its target Catechol O-methyltransferase (Homo sapiens) (UniProt P21964). The settings on record: MTase-Glo luminescence, SAH detection, recombinant enzyme; measured here: COMT max response; stronger effect = lower value.
The target of test [2] is Guanidinoacetate N-methyltransferase (Homo sapiens) (UniProt Q14353). The note with it: MTase-Glo luminescence, SAH detection, recombinant enzyme; activity change, negative = inhibition: at 57.3 µM (top of the series) unless noted; series mostly up to 57.3 µM.
In test [3] the target is Nicotinamide N-methyltransferase (Homo sapiens) (UniProt P40261). The note with it: MTase-Glo luminescence, SAH detection, recombinant enzyme; measured here: NNMT max response; stronger effect = lower value.
In test [4] the target is Phenylethanolamine N-methyltransferase (Homo sapiens) (UniProt P11086). The settings on record: MTase-Glo luminescence, SAH detection, recombinant enzyme; measured here: PNMT max response; stronger effect = lower value.

The structures appear in SMILES notation. Calls of active or inactive are those of the source. The call rests on the fitted dose curve.
Potency means the concentration at half of the fitted maximal effect.

Sequence of Nicotinamide N-methyltransferase (Homo sapiens) (P40261 whole entry, looked up): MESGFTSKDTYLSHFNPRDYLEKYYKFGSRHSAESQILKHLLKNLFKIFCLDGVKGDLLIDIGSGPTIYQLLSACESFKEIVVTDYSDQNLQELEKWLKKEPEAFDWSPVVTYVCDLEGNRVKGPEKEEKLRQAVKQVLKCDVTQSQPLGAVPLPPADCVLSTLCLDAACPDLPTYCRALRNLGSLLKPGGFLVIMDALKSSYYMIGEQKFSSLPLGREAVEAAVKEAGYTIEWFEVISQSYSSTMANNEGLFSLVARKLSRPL
Sequence of Phenylethanolamine N-methyltransferase (Homo sapiens) (P11086 whole entry, looked up): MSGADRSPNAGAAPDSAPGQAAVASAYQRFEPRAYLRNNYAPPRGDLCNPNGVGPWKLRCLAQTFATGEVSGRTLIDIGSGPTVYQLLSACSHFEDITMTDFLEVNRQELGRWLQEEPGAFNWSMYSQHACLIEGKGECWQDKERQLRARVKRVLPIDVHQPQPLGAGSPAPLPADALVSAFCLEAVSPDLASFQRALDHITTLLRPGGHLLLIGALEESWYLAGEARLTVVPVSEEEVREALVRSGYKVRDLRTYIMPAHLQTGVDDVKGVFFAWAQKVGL
Sequence of Catechol O-methyltransferase (Homo sapiens) (P21964 whole entry, looked up): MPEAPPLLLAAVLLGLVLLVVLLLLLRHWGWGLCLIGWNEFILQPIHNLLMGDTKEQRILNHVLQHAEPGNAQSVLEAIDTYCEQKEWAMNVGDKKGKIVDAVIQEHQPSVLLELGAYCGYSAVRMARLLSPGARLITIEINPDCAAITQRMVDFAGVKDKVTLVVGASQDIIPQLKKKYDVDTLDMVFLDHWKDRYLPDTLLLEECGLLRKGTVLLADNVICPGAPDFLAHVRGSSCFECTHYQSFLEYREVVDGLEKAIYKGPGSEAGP

For `CCN(CC)Cc1cnc2c(C(=O)N3CCCN4CCC[C@H]4C3)cnn2c1`, the activity in test [1] is -42.2%; in test [3], 12.3%; in test [4] it was 8.45%. For the same molecule, the activity change, negative = inhibition in test [2] came to 7.01%.

For the molecule `Cc1ccc([C@@H]2CN(c3cc(N4CCC(O)CC4)ncn3)C[C@H]2N(C)C)cc1`, the activity in test [1] is -2.09%; in test [3], -5.73%; in test [4] it was -0.207%. Besides, the activity change, negative = inhibition in test [2] is -0.694%.

Consider `O=C(NCCc1ccc(Cl)cc1)c1ccc2c(=O)[nH]c3c(C(=O)NC4CCCC4)sc(=S)n3c2c1`, for which the activity in test [1] is -38.3%; in test [3], -77.1%; in test [4], -66.5%. The Potency in test [2] was 27.1 µM (active).

As to `O=C(NCCc1ccc(Cl)cc1)c1ccc2c(=O)[nH]c3c(C(=O)NCC4CCCO4)sc(=S)n3c2c1` (stereo not given), the activity in test [1] is -36.2%; in test [3] it was -49.4%; in test [4] it was -36.4%. Further, the Potency in test [2] is 27.1 µM (active).

As to `NC(=O)C1(N2CCCCC2)CCN(c2nc3c(S(=O)(=O)c4ccccc4)nnn3c3ccccc23)CC1`, the activity in test [1] was -1.9%; in test [3] it was -8.86%; in test [4] it was -8.88%. In addition, the activity change, negative = inhibition in test [2] worked out at 0%.

As for `COc1ccc(OC)c(NC(=O)c2sc(=S)n3c2[nH]c(=O)c2ccc(Cl)cc23)c1`, the activity in test [1] was -83.1%; in test [3], -72.9%; in test [4] it was -84.9%. Also, in test [2], the Potency was 24.1 µM (active).

Turning to `CCCC1c2cccn2CCN1C(=O)Nc1ccc(Br)cc1F` (stereo not given), the results for the activity in test [1], in test [3] and in test [4] were -8.21%, -17% and -10.2%, respectively. Also, the activity change, negative = inhibition in test [2] was -4.98%.

On to `Cc1cnc(CCNC(=O)Nc2ccc3c(c2)OCCO3)n1C1CCC1`, for which the results for the activity in test [1], in test [3] and in test [4] were 2.74%, -5.7% and 1.37%, respectively. The activity change, negative = inhibition in test [2] is -0.0713%.

`O=C(CCn1c(=O)[nH]c2cc(S(=O)(=O)N3CCCCC3)ccc21)Nc1ccc(Cl)cc1`: the activity was -1.03% in test [1], -18.8% in test [3] and -3.3% in test [4]. In addition, in test [2], the activity change, negative = inhibition worked out at 0%.

Take `CC(=O)Nc1cccc(-c2cc3c(cn2)CN(Cc2ccccc2)CCN3)c1`: the activity in test [1] was -2.16%; in test [3], -13%; in test [4], -14.8%. Also, the activity change, negative = inhibition in test [2] was found to be 0.249% [at 85.7 µM].

With `O=C(CCc1nnc2n(Cc3ccc(Cl)cc3)c(=O)c3ccccc3n12)NCCN1CCCC1`, the activity in test [1] was 4.15%; in test [3] it was -12.3%; in test [4], 0%. Also, the activity change, negative = inhibition in test [2] came to 1.71%.

As to `CC(C)Cn1c(=O)c2ccccc2n2c(CCC(=O)N3CCC(Cc4ccccc4)CC3)nnc12`, the results for the activity in test [1], in test [3] and in test [4] were -2.5%, -56.6% and -9.36%, respectively. Further, the activity change, negative = inhibition in test [2] was 0.755%.

As for `CC(C)CCn1c(=O)c2ccccc2n2c(CCC(=O)N3CCN(c4ccc(F)cc4)CC3)nnc12`, the figures for the activity in test [1], in test [3] and in test [4] were 1.78%, -61.2% and -6.79%, respectively. Besides, in test [2], the activity change, negative = inhibition worked out at 0%.

Take `COc1ccc(-c2cc3nc4c(c(=O)n3[nH]2)CN(C(=O)CN(C)S(=O)(=O)c2cnc[nH]2)CC4)cc1`: the activity is -19.9% in test [1], -27.5% in test [3] and -19.5% in test [4]. In addition, the Potency in test [2] was 21.5 µM (active).

As for `Cc1ccc(CN2C(=O)c3ccc(-c4ccco4)n3CC2(C)C(=O)NCc2ccc(Cl)cc2)cc1` (stereo not given), the activity was 0% in test [1], -6.21% in test [3] and 1.57% in test [4]. In test [2], the Potency result was “inactive”.

As for `CCc1cccc(NC(=O)Cn2c(=O)oc3cc(S(=O)(=O)N4CCCCC4)ccc32)c1`, the activity in test [1] is 1.79%; in test [3], -2.82%; in test [4] it was -33.8%. The activity change, negative = inhibition in test [2] was determined as 0%.

Turning to `O=C(CCc1nnc2n(Cc3ccc(F)cc3)c(=O)c3ccccc3n12)N1CCC(N2CCCCC2)CC1`, the activity in test [1] is 3.84%; in test [3] it was -4.81%; in test [4] it was 0%. Moreover, in test [2], the activity change, negative = inhibition was 0%.

For the molecule `CCCC1c2cccn2CCN1C(=O)Nc1ccc(Br)cc1` (stereo not given), the figures for the activity in test [1], in test [3] and in test [4] were -7.6%, -18.3% and -12.2%, respectively. Also, the activity change, negative = inhibition in test [2] was -4.2%.

As to `Nc1nc(NCc2ccc(Cl)cc2Cl)cc(C2CC(O)C2)n1` (stereo not given), the activity in test [1] is 1.79%; in test [3] it was -23.3%; in test [4] it was -0.704%. In test [2], the activity change, negative = inhibition is -2.38%.

With `CC(CNC(=O)CCc1nnc2n(Cc3ccc(F)cc3)c(=O)c3ccccc3n12)c1ccccc1` (stereo not given), the activity is -6.68% in test [1], -44.2% in test [3] and -0.739% in test [4]. In test [2], the activity change, negative = inhibition was -2.31%.

On to `COc1ccc(CCNC(=O)c2ccc(CN3C(=O)CCn4nccc43)cc2)cc1OC`, for which the activity was -29.4% in test [1], -12.4% in test [3] and -27% in test [4]. Besides, the Potency in test [2] is 24.1 µM (active).

For the molecule `CC(C)Cn1c(=O)c2ccccc2n2c(CCC(=O)Nc3ccc(F)c(F)c3)nnc12`, the activity in test [1] is -1.85%; in test [3], -38.2%; in test [4] it was -5.35%. Further, the activity change, negative = inhibition in test [2] amounted to 1.46%.

Take `CCn1cc(CN2CCN(C(=O)c3cccs3)CC2)ccc1=O`: the activity is 0.352% in test [1], -1.21% in test [3] and -6.54% in test [4]. Besides, the activity change, negative = inhibition in test [2] is -2.5%.

Consider `CC(C)CCn1c(=O)c2ccccc2n2c(CCC(=O)N3CCN(Cc4ccccc4)CC3)nnc12`, for which the figures for the activity in test [1], in test [3] and in test [4] were 3.34%, -63.2% and -0.865%, respectively. Moreover, the activity change, negative = inhibition in test [2] amounted to 0%.

Take `Cc1cc(-c2nc3ccncc3[nH]2)c(C)[nH]1`: the activity in test [1] was -4.56%; in test [3], -25.8%; in test [4], -11.2%. In addition, the activity change, negative = inhibition in test [2] amounted to 3.2% [at 114 µM].

Take `COc1cccc([C@H]2Nc3ccc(S(=O)(=O)Nc4ccc(C)cc4C)cc3[C@H]3C=CC[C@H]32)c1`: the activity is -17.4% in test [1], -21.2% in test [3] and -27.1% in test [4]. Further, in test [2], the Potency is 27.1 µM (active).

As for `O=C1c2ccccc2C(=O)c2cc(S(=O)(=O)N(CCO)CCO)ccc21`, the values for the activity in test [1], in test [3] and in test [4] were -23%, -1.51% and -73.8%, respectively. Also, the activity change, negative = inhibition in test [2] turned out to be 2.27%.

On to `CCCCNC(=O)c1cccc(-c2cc(N3CCN(C)CC3)nc(N)n2)c1`, for which the figures for the activity in test [1], in test [3] and in test [4] were -2.86%, -3.76% and -4.09%, respectively. Also, in test [2], the activity change, negative = inhibition is -5.28%.

Regarding `COc1cccc(-c2cccc(C(=O)N3C[C@H](CO)C[C@H](CN(C)C)C3)c2)c1`, the activity in test [1] is 7.14%; in test [3], 0.542%; in test [4], 4.94%. Also, in test [2], the activity change, negative = inhibition came to 2.08%.

As to `CCn1cc(CN2CCCC23CCN(c2cc(C)nc4ccccc24)CC3)c(C)n1`, the activity in test [1] is 3.11%; in test [3] it was -3.44%; in test [4] it was 6.12%. In addition, the activity change, negative = inhibition in test [2] amounted to 4.01%.
